According to PubChem BioAssay AID651599 (National Center for Advancing Translational Sciences (NCATS), 2012):
Records with an inconclusive call do not appear. Activity calls are given as the source filed them. Calls come from the whole dose curve; as a rule, active = well fitted inhibition curve with a large enough effect; inconclusive = small, poorly fitted or top-dose-only effect; inactive = no such curve, though single readings can be large or run the other way.

biological target: Tumor susceptibility gene 101 protein (Homo sapiens) (UniProt Q99816); assay: qHTS Assay for Iinhibitors of HIV-1 Budding by Blocking the Interaction of PTAP/TSG101: Hit Validation in TR assay; conditions: Tsg101 binding domain + Texas Red-labeled PTAP peptide, fluorescence polarization, 20 min; series mostly up to 57.5 µM; activity change, negative = inhibition: at the top concentration
In short: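 Texas Red-PTAP peptide (50 nM) binding to Tsg101 binding domain (10 uM), both final, in pH 7.5 HEPES buffer, read as polarization after 20 min at room temperature; compounds pinned before peptide addition.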
% is set by controls: 0 for no effect and ±100 for the full control effect; potency is the fitted concentration of half-maximal effect.

Sequence of Tumor susceptibility gene 101 protein (Homo sapiens) (Q99816 whole entry, looked up, the tested form may be a part): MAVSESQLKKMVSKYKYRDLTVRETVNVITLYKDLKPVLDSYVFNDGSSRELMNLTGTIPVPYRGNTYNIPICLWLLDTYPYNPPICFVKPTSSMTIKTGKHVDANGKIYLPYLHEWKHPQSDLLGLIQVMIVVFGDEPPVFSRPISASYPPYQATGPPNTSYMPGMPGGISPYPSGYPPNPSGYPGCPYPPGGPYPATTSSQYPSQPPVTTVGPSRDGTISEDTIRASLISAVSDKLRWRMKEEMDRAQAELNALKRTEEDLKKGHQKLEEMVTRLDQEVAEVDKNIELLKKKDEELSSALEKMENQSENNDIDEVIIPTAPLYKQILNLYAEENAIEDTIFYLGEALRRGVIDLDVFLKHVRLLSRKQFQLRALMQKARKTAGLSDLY

SMILES	activity change, negative = inhibition	Potency
CC1CC(C)CN(C(=O)c2ccc3c(c2NCCO)C(=O)c2ccccc2C3=O)C1 (stereo not given)	-24.3% (inactive)	–
CC1=CC(=C(C#N)c2nc3ccccc3s2)C=C(C)N1Cc1ccco1	25.6% (inactive)	–
CCC1(c2ccccc2)NC(=O)N(CC(=O)Nc2ccc(OC)nc2)C1=O (stereo not given)	6.88% (inactive)	–
C1=C(c2ccc(-c3ccccc3)cc2)Nc2ncnn2C1c1ccco1 (stereo not given)	-22.9% (inactive)	–
Cc1ccc(C2C=C(c3ccc(Cl)cc3)Nc3nc(NS(=O)(=O)c4ccccc4)nn32)cc1 (stereo not given)	17.1% (inactive)	–
O=C(C1=NN(c2ccccc2)C2C(=O)N(c3cccc(Cl)c3)C(=O)C12)c1ccccc1 (stereo not given)	–	29.1 µM (active)
Cc1c(C(=O)N(C)c2cccc(C(F)(F)F)c2)sc2nc3n(c(=O)c12)CCCCC3	-10.5% (inactive)	–
CCCN(CCC)S(=O)(=O)c1ccc(C(=O)OCCN2C(=O)c3cccc4c(N5CCOCC5)ccc(c34)C2=O)cc1	-6.8% (inactive)	–
Cc1ccc(Nc2ccc([N+](=O)[O-])ccc2=O)cc1	-6.67% (inactive)	–
COc1cccc2c1C(=O)c1c(O)c3c(c(O)c1C2=O)CC(O)(C(C)=O)CC3OC1CC(N(C)C)C(O)C(C)O1 (stereo not given)	-14.6% (inactive)	–
CC1C2C(c3ccccc3)N(C)C(=O)N(C)C2N(C)C(=O)N1C (stereo not given)	-10.7% (inactive)	–
OC(CN1CCN(c2ccccn2)CC1)Cn1c2ccccc2c2ccccc21 (stereo not given)	-12.6% (inactive)	–
N#Cc1ccsc1NC(=O)CSc1nncs1	10.2% (inactive)	–
Oc1ccc2nnc3c(Br)cnn3c2c1	-3.06% (inactive)	–
Cc1cc(/C=C2\SC(=S)NC2=O)c(C)n1-c1ccccc1	13.5% (inactive)	–
CC1(C)CC(=O)C2=C(C1)OC(N)=C(C#N)[C@@H]2c1ccccc1[N+](=O)[O-]	-8.7% (inactive)	–
O=c1oc2ccccc2cc1-c1nc(-c2cccs2)cs1	-12.5% (inactive)	–
Cc1n[nH]c(C)c1N1C(=O)c2cccc3c(N4CCCCCC4)ccc(c23)C1=O	5.79% (inactive)	–
Cc1nc2nc(-c3cccs3)cn2nc1C	5.54% (inactive)	–
Cn1cc(/C=C2\SC(=S)N(NC(=O)c3ccccc3Cl)C2=O)c2ccccc21	-14.3% (inactive)	–
